The panel holds about 83,000 compounds, 20% with a hit somewhere; the sample as a whole holds those more often.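 Percent growth is the endpoint: 0 to 100 indicates growth inhibition (40 means 60% inhibition), 0 means no net growth, and negative values indicate cell death.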 Unmarked numbers belong to inactive results. Activity calls are given as the source filed them. How the source made its calls: active means growth percent below 10; inactive means the rest.
Columns and labels:
Experiment in all cases: NCI-60 one-dose screen, 48 h (100 = growth as untreated, 0 = no growth, -100 = all killed)
Conditions in all cases: 10 µM unless noted
EKVX NSCLC = system: EKVX NSCLC
SN12C renal = system: SN12C renal
UO-31 renal = system: UO-31 renal
TK-10 renal = system: TK-10 renal
ACHN renal = system: ACHN renal
CAKI-1 renal = system: CAKI-1 renal
A498 renal = system: A498 renal
CCRF-CEM leukemia = system: CCRF-CEM leukemia
MOLT-4 leukemia = system: MOLT-4 leukemia
SR leukemia = system: SR leukemia

| SMILES | growth (EKVX NSCLC) [%] | growth (SN12C renal) [%] | growth (UO-31 renal) | growth (TK-10 renal) | growth (ACHN renal) | growth (CAKI-1 renal) | growth (A498 renal) | growth (CCRF-CEM leukemia) | growth (MOLT-4 leukemia) | growth (SR leukemia) |
| --- | --- | --- | --- | --- | --- | --- | --- | --- | --- | --- |
| COc1ccc(C2C3=C(COC3=O)N(CCO)c3cc4c(cc32)OCCO4)cc1 (stereo not given) | 121 | 95.4 | 101% | 91.6% | 96.5% | 80.8% | 93.7% | 89.3% | 81.9% | 31.6% |
| COc1ccc(-c2nocc2-c2cccs2)cc1 | 91.6 | 103 | 88.2% | 104% | 103% | 89.8% | 107% | 105% | 108% | 128% |
| Cc1ccc(C2CC(c3ccc(Nc4nc(NCCO)nc(Nc5ccc(Cl)cc5)n4)cc3)=NN2c2cc(Cl)cc(Cl)c2)cc1 (stereo not given) | 82.7 | 96.4 | 70.4% | 113% | 95.3% | 73.5% | 79.1% | 96.8% | 93.7% | 107% |
| Cc1nn(-c2nc3ccccc3[nH]2)c2c1C(c1ccc(OCC(N)=O)cc1)CC(=O)N2 (stereo not given) | 96.9 | 101 | 81.9% | 114% | 102% | 89.5% | 79.1% | 22.5% | -20.1% (active) | 117% |
| COc1ccc(/C(C#N)=C/c2nc3c(N4CCOCC4)nc(Cl)nc3n2C)cc1OC | 20.1 | 11.2 | -92.9% (active) | -21.1% (active) | -51.3% (active) | -14.2% (active) | -27.8% (active) | 11.8% | 2.05% (active) | 17.7% |
| C=C1C(=O)O[C@H]2[C@H]1CC/C(COC(=O)/C=C\C(=O)O)=C\CC[C@@]1(C)O[C@@H]21 | 102 | 99.1 | 85.2% | 106% | 98% | 100% | 93.5% | 107% | 110% | 114% |
| CCOC(=O)c1c2c(n3cccc(Cl)c13)C(=O)c1ncccc1C2=O | 75.7 | 16.6 | 43.9% | 75.6% | 26.4% | 25.8% | 79.3% | 84.2% | 95.8% | 58.3% |
| O=C(c1nc2ccccc2[nH]1)C1[C@@H](c2cccc(O)c2)C2CC3CCCCC3N2[C@@]12C(=O)Nc1cc(Cl)ccc12 (stereo not given in full) | 41.9 | 43.6 | 33.5% | 72.4% | 30.4% | 80% | 52.7% | 15% | 7.08% (active) | 3.72% (active) |
| CCC(C)(C)C(=O)O[C@H]1C[C@@H](C)C=C2C=C[C@H](C)[C@H](CC[C@@H]3CC=CC(=O)O3)[C@H]21 | 107 | 62.8 | 76% | 109% | 70.9% | 84.5% | 107% | 3.21% (active) | 1.21% (active) | 7.49% (active) |
| COC(=O)/C(CCC=C(C)C)=C1\[C@@H](OC(C)=O)C[C@@]2(C)[C@H]1C[C@@H](O)[C@H]1[C@@]3(C)CC[C@H](NCCO)[C@@H](C)[C@@H]3CC[C@@]12C | 99.6 | 105 | 78.9% | 115% | 97.3% | 91% | 101% | 101% | 96.7% | 98.3% |
| Nc1nc(N)c2c(n1)NC1(C=C(O)c3ccccc31)C1=C(N2)c2ccccc2C1=O (stereo not given) | 113 | 102 | 77.1% | 142% | 96.1% | 83.8% | 109% | 97.3% | 104% | 134% |
| COc1ccc(-c2cn[nH]c2-c2ccc(OC)c(O)c2)cc1 | 84.9 | 91.3 | 85.1% | 88.6% | 92.2% | 75% | 59% | 71.9% | 67.4% | 33.7% |
| O=C(c1nc2ccccc2[nH]1)C1C(c2ccc([N+](=O)[O-])cc2)C2CC3CCCCC3N2[C@@]12C(=O)Nc1cc(Cl)ccc12 (stereo not given in full) | 16.6 | 34.1 | 13.1% | 36.7% | 18.4% | 41.5% | -1.18% (active) | 24.2% | 8.23% (active) | 19.6% |

Source: PubChem BioAssay (NCI)
